Hits are enriched below; roughly 21% of the tested compounds scored in any of these assays.
AMA1-RON2 inh = AMA1-RON2 (P. falciparum) interaction inhibition | AID 720542 | AlphaScreen AMA1-biotinylated RON2 peptide binding | 360,000 compounds, 0.2% hits | Potency, µM (series often up to 58.2 µM), for inactives: at the highest dose activity change, negative = inhibition, most hits filed as inhibitors;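 note: potency is the fitted concentration of half-maximal effect; 0% = vehicle wells and -100% = peptide control; nearly all actives have a fitted effect of over 45% in size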
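AMA1 (3D7) with his tag at 25 nM final met compounds first, then biotinylated RON2 peptide at 25 nM; detection used donor plus acceptor beads, 10 µg/mL apiece, read by AlphaScreen after 30 min at room temperature.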
HCV inhibitor = inhibitors of hepatitis C virus infection; Huh7.5.1 HCVcc-Cre infection, luciferase reporter, 44 h; Potency, µM (titrated, usually from 41.8 µM), for inactives: top-dose activity change, negative = inhibition, actives largely listed as inhibitors; 340,000 compounds, 3.4% hits; AID 651820; note: potency is the fitted concentration of half-maximal effect; % is set by controls: 0 for no effect and ±100 for the full control effect
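Compounds are dispensed onto cells plated 4 h earlier at 1,000 per well, with HCVcc-Cre virus (about 0.5 moi) added next. Following 44 h of culture, luminescent signal is measured for 15 sec after 15 min with substrate at room temperature.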
CHX counter = counter-screen hit for Shiga toxin inhibitors, cycloheximide; cell reporter, cycloheximide protein synthesis inhibition counterscreen; max response, %; 300,000 compounds, 12% hits; AID 2314; in the data active = max response mostly above about 13%, no sharp cut-off; inactive = mostly below about 14%; note: read at 38.3 µM for the half of the compounds with a filed dose; 0% is about no effect
Pf growth 48h = inhibits P. falciparum growth in the first generation, 48 h | P. falciparum luciferase growth in erythrocytes, 48 h | Potency, µM (highest dose often 28.7 µM), without a hit: top-dose activity change, negative = inhibition, actives largely listed as inhibitors | 310,000 compounds, 5.9% hits; note: potency is the fitted concentration of half-maximal effect; % is set by controls: 0 for no effect and ±100 for the full control effect
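Parasite viability was followed by luminescence of a genomically integrated firefly luciferase. Cultures held 0.1% parasitemia at 2% hematocrit (final), incubated under 5% CO2 at 37 C.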
Shiga inhibitor = Shiga toxin inhibition. Vero cells, Shiga toxin protein synthesis inhibition reporter. inhibition, % at 38.7 µM. 290,000 compounds, 9.2% hits; in the data active = inhibition mostly above about 28%, no sharp cut-off; inactive = mostly below about 43%; note: 0% is about no effect
Pf growth 96h = P. falciparum growth inhibition at 96 hours | Potency, µM (highest dose often 28.7 µM), without a hit: at the highest dose activity change, negative = inhibition, hits mostly inhibitors | P. falciparum luciferase reporter growth, 96 h | 320,000 compounds, 6.9% hits; note: potency is the fitted concentration of half-maximal effect; % is set by controls: 0 for no effect and ±100 for the full control effect
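Erythrocytes infected with luciferase-expressing P. falciparum were dispensed at 2% hematocrit and 0.05% parasitemia (final), then incubated with compounds 96 hours at 37 C in 5% CO2. Luminescence after detection reagent addition reported growth.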
Numbers without * were called inactive; ? = inconclusive; nt = no result given; [ ] = remark or other dose. Unless noted, calls come from the whole dose curve; as a rule, active = well fitted curve in the direction sought with a large enough effect; inconclusive = small, poorly fitted or top-dose-only effect, or another doubt; inactive = no such curve, though single readings can be large; an effect the other way counts as inactive or inconclusive.

SMILES | AMA1-RON2 inh | HCV inhibitor | CHX counter | Pf growth 48h | Shiga inhibitor | Pf growth 96h
C/C(=N/NC(=O)c1ccc2c(c1)OCO2)c1ccc(NC(=O)c2ccc(F)cc2)cc1 | -9.5% | 6.0% | 34.3* | 19.0% | 40.1* | 17.0%
COc1ccc(CCNC(=O)c2ccccc2C(=O)NCCc2ccc(OC)cc2)cc1 | -8.9% | 0.7% | nt | nt | nt | nt
CN(c1ccc(C(=O)Nc2cccc([N+](=O)[O-])c2)cc1)S(C)(=O)=O | 4.0% | ? | 20.3 | 57.1% | 13.6 | 9.5%
N#Cc1ccc(C23OCCN2CCn2nc4ccccc4c23)cc1 (centres undefined) | 21.7% | 3.98µM* | nt | nt | nt | nt
O=C(CCc1ccccc1)NNC(=O)c1ccccc1Cl | 83.6% | 11.2% | -4.1 | ? | nt | 2.94µM*
CCc1nc2ccc(C(=O)N(C)C(C)C)cn2c1N(CCC(C)C)CCN(C)C | 5.7% | nt | nt | nt | nt | nt
NC(N)=NN=C1c2ccccc2-c2ccccc21 | -5.5% | -1.5% | 0.6 | ? | -6.1 | ?
COc1ccc(-c2ncc(CN3CCN(CCC(C)C)C(CCO)C3)cn2)cc1 (centres undefined) | -7.8% | ? | 32.6* | 0.0% | 65.6* | ?
Cc1cccc(C)c1NC(=O)C1(C)CSCC(=O)N1CCc1ccccc1F (centres undefined) | -13.1% | nt | nt | nt | nt | nt
CN(C)S(=O)(=O)Nc1ccc(Cc2ccncc2)cc1 | -7.5% | nt | nt | nt | nt | nt
COc1ccc(CCNC(=O)COC(=O)Cc2c[nH]c3ccccc23)cc1OC | 2.8% | ? | nt | nt | nt | nt
CCc1c(C(=O)N/N=C/c2cccs2)nnn1-c1nonc1N | -1.9% | -5.5% | 23.2* | 40.6% | 45.1* | 16.0%
CCCN(CCC)c1nc(Cl)nc(NCCN2CCOCC2)n1 | -8.9% | 14.1µM* | 8.4 | -7.0% | 13.2 | 224.6%
Cc1ccc(-n2nc3ccc(NC(=S)NC(=O)/C=C/c4ccco4)cc3n2)cc1 | -0.6%[11.6 µM] | 2.1% | 11.9 | 63.6% | 36.8* | 1.85µM*
CCOc1ccc(-n2cnc3scc(-c4ccc(OC)c(OC)c4)c3c2=O)cc1 | -22.2% | ? | -0.7 | ? | -8.4 | 2.62µM*
Cc1ccc(S(=O)(=O)N2CCC(C(=O)N3CCCC(C(F)(F)F)C3)CC2)cc1C (centres undefined) | -0.3% | ? | nt | ? | nt | ?
CCN(CC)S(=O)(=O)c1ccc(N2CCOCC2)c(NC(=O)CCC2CCCCC2)c1 | 2.9% | -5.2% | 15.2 | 8.28µM* | 1.1 | ?
COc1ccc(-c2nnc(SCC(=O)N3CCCc4ccccc43)o2)cc1OC | 11.3% | 10.5% | -4.5 | -8.1% | 7.6 | 11.7µM*
COc1ccc(NC(=O)Nc2c[nH]c(=O)[nH]c2=O)cc1 | 1.6% | -3.2% | 5.1 | nt | -2.4 | 2.62µM*
S=c1[nH]nc(CSCCOc2ccc(Cl)cc2Cl)o1 | 109.7% | 13.9% | 8.9 | 9.3% | 18.2 | 24.6%
O=C(Nc1ccccc1Br)c1ccc2nccnc2c1 | -7.7% | 5.7% | 35.3 | 180.6% | 46.3* | 0.0%
CCCCN(C)Cc1c(C)[nH]c2ccccc2c1=O | 68.3% | ? | -2.7 | -0.6% | -3.9 | -2.6%
N#CC1C(=O)NC(c2ccccc2)=CC1c1ccccc1 (centres undefined) | 1.3% | 0.7% | nt | nt | nt | nt
Cc1ccc(NC(=O)C2CCCN(S(=O)(=O)c3c(C)noc3/C=C/N(C)C)C2)c(C)c1 (centres undefined) | -0.5% | -11.1% | -3.6 | ? | -1.4 | 9.28µM*
Cc1cc(NC(=O)c2ccc(Cl)cc2)no1 | -1.3% | 7.7% | 31.9* | 107.1% | 58.9* | 15.1%
SMILES | AMA1-RON2 inh | HCV inhibitor | CHX counter | Pf growth 48h | Shiga inhibitor | Pf growth 96h
CS(=O)(=O)NCc1nnc(SCc2ccc(C(F)(F)F)cc2)o1 | 9.4% | 34.7% | -10.4 | -14.8% | -4.6 | 30.5%
CCOC(=O)c1sc(NC(=O)CN2C(=O)C3CC=CCC3C2=O)nc1C (centres undefined) | 10.7% | 5.4% | nt | -1.2% | nt | 20.6%
COc1cc(C)ccc1OCCOCCOc1ccccc1Br | 85.9% | ? | -3.5 | -1.0% | 27.0 | 2.62µM*
Cc1nc2cc(NC(=O)c3ccc(S(=O)(=O)N(C)c4ccccc4)cc3)ccc2o1 | 12.6% | 6.31µM* | 30.4* | ? | 126.1* | ?
COCCN1C[C@@H](CO)O[C@@H](n2cnc3c(NCc4ccncc4)ncnc32)C1 | 27.7% | nt | nt | nt | nt | nt
CC(C(=O)Nc1ccccc1-c1ccccc1)N1CCN(Cc2ccccc2)CC1 (centres undefined) | -21.2% | -21.4% | -3.4 | 13.1µM* | -13.5 | ?
COc1ccc(N2CCc3c(C)nc4c(OC)cc(OC)cc4c32)cc1 | -6.4% | 12.6µM* | -1.1 | ? | 2.6 | ?
O=C(Cn1c(=O)oc2ccccc21)Nc1ccc(F)c(F)c1 | -0.7% | 4.3% | -2.2 | 17.8% | 5.8 | 13.5%
Nc1c(C(=O)NCc2ccccc2)c2nc3ccccc3nc2n1-c1ccc2c(c1)OCO2 | 4.5% | -12.8% | 12.6 | -85.2% | 1.1 | ?
COc1ccc(NC(=O)COC(=O)Cc2cccs2)cc1Cl | -1.4% | nt | nt | nt | nt | nt
COc1ccc(-c2nc(NC(=O)CSCCO)sc2C)cc1 | -2.0% | 19.0% | 23.9 | -6.1% | 69.5* | ?
N#CCSc1ncccc1-c1nc2ccccc2[nH]1 | 0.1% | 1.0% | 16.7 | ? | 29.9* | -21.9%
CC(C)(C)OC(=O)N1CCC[C@H]1C(=O)O | 15.0% | 29.9% | 5.7 | 36.7% | -2.3 | 8.3%
C#CCOCC1CNC(=S)O1 (centres undefined) | -2.8% | nt | nt | nt | nt | nt
CC(C)C[C@H](NC(=O)c1[nH]cnc1C(=O)N[C@H](C)c1ccccc1)C(=O)OC(C)(C)C | 137.0% | -24.4% | 5.5 | ? | 15.0 | ?
CC(C)C(OC(=O)c1nsc(Cl)c1Cl)C(=O)NCC1CCCO1 (centres undefined) | 11.9% | 15.3% | -4.6 | 26.6% | -4.9 | -8.5%
CC(C)(C)n1ncc2c(=O)n(CC(=O)c3ccccc3)cnc21 | 11.6% | -15.8% | 55.8* | 275.0% | 80.7* | 2.08µM*
O=C(NCCc1ccccc1)C1CCCN(c2cnccn2)C1 (centres undefined) | -5.2% | ? | 13.0 | -10.9% | 5.9 | 18.8%
Cc1ccc2c(c1)N(Cc1cccc(C#N)c1)C=NS2(=O)=O | -15.1% | 9.3% | -0.6 | -7.2% | -3.8 | 28.0%
Cc1ccc(-c2cnc(C(O)c3cccc(Cl)c3)[nH]2)cc1 (centres undefined) | -15.2% | nt | nt | nt | nt | nt
CCCC/C(=N\NC(=O)c1ccc(Br)o1)c1ccccc1 | 2.6% | ? | 31.6* | ? | 46.0* | ?
O=C(Nc1nc(-c2ccc(S(=O)(=O)N3CCCC3)cc2)cs1)c1ccco1 | -13.1% | ? | 5.2* | ? | 21.8* | 27.0%
O=C(N/N=C/c1ccc(O)cc1)c1cccc(C(F)(F)F)c1 | 58.2% | 5.0% | 6.5 | 19.7% | 9.2 | 11.5%
